Test results taken from PubChem BioAssay.

What was measured:
[1] = system: Human papillomavirus type 1a protein E7 (residues 44-93); assay: HPV1a E7 fragment binders on microarrays, primary screen, biochemical, small-molecule microarray, residues 44-93, 635 nm fluorescence (AID 1108); conditions: small-molecule microarray binding, fluorescence 635 nm; higher = more signal;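 further: E7 fragment applied at 1 µg/mL in TBST for 1 h at 4 C; score combines spot fluorescence with its signal to noise ratio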
[2] = modulators of HCV replicon luciferase signal, primary screen, HCV replication inhibitor project, Huh7 cells, luciferase reporter (AID 1109); conditions: 48 h, higher = more signal;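 further: huh7 hepatoma cells harbouring a luciferase neomycin HCV replicon reporter; luciferase luminescence as measure of HCV replicon replication; test concentration not given here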
[3] = biological target: Left-right determination factor 2 (Homo sapiens) (UniProt O00292); assay: LEFTY2 binders on small-molecule microarrays, primary screen, biochemical, small-molecule microarray, 635 nm fluorescence scan (AID 1110); conditions: LEFTY2 binding, higher = more signal
[4] = biological target: Calmodulin-1 (Homo sapiens) (UniProt P0DP23); assay: CALM1 binders on microarrays, EGTA buffer, profiling panel, biochemical, small-molecule microarray, Cy5-labelled CALM1 (AID 1111); conditions: Cy5-CALM1 binding fluorescence, higher = more signal;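 further: labelled calmodulin applied in Tris saline Tween buffer holding calcium plus EGTA and DTT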
[5] = biological target: Calmodulin-1 (Homo sapiens) (UniProt P0DP23); assay: calcium-bound CALM1 binders on microarrays, profiling panel, artefact control for SMM control-protein annotation, biochemical, small-molecule microarray, Cy5-labelled CALM1, plus calcium (AID 1112); conditions: Cy5-CALM1 binding fluorescence, higher = more signal;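 further: score merges spot fluorescence with signal to noise from triplicate slides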
[6] = small-molecule microarray binders of probe aWnt5a, primary screen, biochemical, biotinylated probe, 635/667 nm fluorescence (AID 1113); conditions: higher = more signal;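 further: score merges 667 nm fluorescence intensity with signal-to-noise per printed feature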
[7] = small-molecule microarray binders of probe aShh, primary screen, biochemical, biotinylated probe, 635/667 nm fluorescence (AID 1114); conditions: higher = more signal;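 further: probe is biotin-labelled aShh protein from a stem cell growth factor screen; measures binding of labelled protein to compounds printed on the slide; score merges feature fluorescence at 667 nm with signal-to-noise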
[8] = small-molecule microarray binders of probe aNog, primary screen, biochemical, biotinylated probe, 635/667 nm fluorescence (AID 1115); conditions: higher = more signal;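 further: probe is biotinylated aNog protein used at 0.15 µg/mL for 1 h at 4 C; z-score combines 667 nm fluorescence of each spot with its signal to noise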
[9] = biological target: Torsin-1A-interacting protein 1 (Homo sapiens) (UniProt Q5JTV8); assay: LAP1 binders from COS7 cell lysate, primary screen, small-molecule microarray, 635/667 nm fluorescence (AID 1116); conditions: COS7-hLAP1 lysate binding, 635 nm fluorescence, higher = more signal
[10] = biological target: Alpha-bungarotoxin (Bungarus multicinctus) (UniProt P60615); assay: alpha-bungarotoxin binders on microarray, profiling panel, artefact control for SMM control protein annotation, biochemical, small-molecule microarray, Alexa647 label, 635/667 nm fluorescence (AID 1117); conditions: alpha-BTX-A647 binding fluorescence, higher = more signal
Sequence of Alpha-bungarotoxin (Bungarus multicinctus) (P60615 whole entry, looked up): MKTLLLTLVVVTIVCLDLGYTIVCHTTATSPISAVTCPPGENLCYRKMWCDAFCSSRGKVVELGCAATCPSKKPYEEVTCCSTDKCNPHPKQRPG

Sequence of Torsin-1A-interacting protein 1 (Homo sapiens) (Q5JTV8 whole entry, looked up): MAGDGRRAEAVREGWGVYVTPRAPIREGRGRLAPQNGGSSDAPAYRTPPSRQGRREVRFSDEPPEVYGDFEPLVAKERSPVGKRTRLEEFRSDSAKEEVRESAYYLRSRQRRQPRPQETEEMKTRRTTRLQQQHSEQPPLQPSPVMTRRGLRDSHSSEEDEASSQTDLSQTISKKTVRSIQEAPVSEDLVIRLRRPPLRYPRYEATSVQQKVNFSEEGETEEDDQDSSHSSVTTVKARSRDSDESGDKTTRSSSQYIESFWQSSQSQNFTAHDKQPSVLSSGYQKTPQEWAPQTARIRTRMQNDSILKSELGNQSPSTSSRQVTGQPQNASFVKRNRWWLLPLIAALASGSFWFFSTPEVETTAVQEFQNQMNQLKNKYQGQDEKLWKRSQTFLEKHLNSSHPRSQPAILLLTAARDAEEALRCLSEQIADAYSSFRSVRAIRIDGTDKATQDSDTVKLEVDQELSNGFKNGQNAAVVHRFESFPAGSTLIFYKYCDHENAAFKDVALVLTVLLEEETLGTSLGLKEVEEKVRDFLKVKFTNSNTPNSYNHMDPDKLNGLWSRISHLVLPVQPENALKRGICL
Sequence of Left-right determination factor 2 (Homo sapiens) (O00292 whole entry, looked up): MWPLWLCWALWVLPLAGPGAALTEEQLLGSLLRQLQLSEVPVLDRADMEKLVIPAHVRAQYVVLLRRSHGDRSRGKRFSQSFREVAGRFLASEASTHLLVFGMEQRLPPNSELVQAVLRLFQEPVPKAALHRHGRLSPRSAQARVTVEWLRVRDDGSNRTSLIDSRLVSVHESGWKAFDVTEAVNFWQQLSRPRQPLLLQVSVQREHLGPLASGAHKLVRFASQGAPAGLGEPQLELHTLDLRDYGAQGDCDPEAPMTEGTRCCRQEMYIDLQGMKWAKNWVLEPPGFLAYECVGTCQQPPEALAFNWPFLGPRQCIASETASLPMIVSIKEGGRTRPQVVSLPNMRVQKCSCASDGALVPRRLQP

Structure (SMILES) | composite z-score [1] | z-score [2] | composite z-score [3] | composite z-score [4] | composite z-score [5] | composite z-score [6] | composite z-score [7] | composite z-score [8] | composite z-score [9] | composite z-score [10]
CC(=CC1CCCCC1)[C@@H](NC(=O)c1ccc(C(F)(F)F)cc1)c1ccc(-c2ccccc2)cc1 | -0.778 | -1.04 | -0.886 | 0.605 | 0.636 | -0.0735 | 0.151 | 0.506 | -0.204 | 0.48
COC(=O)[C@@]1(Cc2ccc(F)cc2)[C@H]2c3cc(C(=O)N(C)C)n(CCc4ccccn4)c3C[C@H]2CN1C(=O)c1ccccc1 | 1.39 | -0.72 | 0.384 | -0.012 | -0.47 | 1.12 | -0.394 | 0.796 | 0.468 | 0.292
CCCCCCCCCCC(O)C1C=CC2C(=O)N(Cc3ccccc3)C(=O)C2N1n1cnnc1 (stereo not given) | 1.37 | -1.2 | -0.62 | 1.55 | 0.727 | 0.147 | 0.251 | 0.62 | 0.36 | 1.02
CCOC(=O)C[C@H]1[C@H](OC(=O)c2ccccc2-c2ccccc2)[C@@H](NC(=O)Cc2ccc(OC)cc2)c2cc(OCCCO)ccc2N1C(=O)c1ccccc1 | 0.0712 | -2.08 | -0.3 | -0.0521 | -0.317 | -0.0519 | -0.327 | -0.443 | 0.246 | -0.0826
CC(=O)C1=CCC(c2ccccc2)N(S(=O)(=O)c2ccc(C)cc2)C1 (stereo not given) | 1.41 | -0.975 | 0.034 | -0.105 | -0.163 | -0.0758 | 0.156 | 0.471 | 1.28 | 0.19
COCCOC(=O)N1C(=O)[C@@]2(c3cc(C#CCCO)ccc31)[C@H](C(=O)NC[C@H](O)c1ccccc1)[C@H]1C(=O)O[C@H](c3ccccc3)[C@H](c3ccccc3)N1[C@@H]2c1ccc(O)cc1 | 0.727 | -0.485 | -0.186 | 0.302 | 0.262 | -0.0519 | -0.416 | -0.0784 | 1.11 | 0.476
C[C@H]1NC(=O)[C@H](Cc2ccccc2)NC(=O)[C@@]23C(=O)N[C@@H](Cc4ccccc4)C2[C@H](C)[C@@]2(C)O[C@H]2C3/C=C/C/C=C\CNC1=O (stereo not given in full) | -0.794 | 0.136 | 0.133 | -0.638 | -0.859 | -0.146 | -0.324 | -0.429 | -0.214 | -0.407
C=CCC(OC(C)=O)[C@@H]1[C@@H](N(Cc2cccc3ccccc23)C(=O)c2cccc3ccccc23)c2cc(OCCCO)ccc2N1C(=O)c1ccc2ccccc2n1 (stereo not given in full) | -0.316 | 1.21 | 0.146 | -0.301 | 0.117 | -0.208 | -0.138 | 0.151 | -0.117 | -0.198
CCC(CC)C(O)C1C=CC2C(=O)N(c3ccccc3)C(=O)C2N1Nc1ccc(C#N)cc1 (stereo not given) | 1.46 | 0.106 | 0.0717 | 1.67 | 0.55 | 0.275 | 0.57 | 1.78 | 0.602 | 1.08
CN(C)CCCCCCNC(=O)[C@H]1C[C@H]2C(=O)N[C@@H](CCCCN)C(=O)N2[C@H]1c1ccc(O)cc1 | 1.48 | -0.181 | 1.56 | 2.01 | 1.14 | 0.914 | 2.1 | 3.38 | 4.52 | 2.42
O=c1cccc(C=Cc2ccccc2)o1 | -0.64 | -0.854 | -1.31 | -0.471 | -0.274 | -0.145 | 0.147 | -0.411 | -0.363 | -0.374
C=C[C@H](C)[C@@H](O)c1ccc(O)c2ccccc12 | -0.899 | -2 | -0.187 | -1.15 | -0.975 | -0.175 | -0.221 | -0.689 | -0.438 | 0.465
